These results are taken from PubChem BioAssay AID593 (National Center for Advancing Translational Sciences (NCATS), 2007).

In all, about 59,000 compounds went through this assay and about 540 (0.92%) were called active. About 33% were inconclusive and are not listed. Cut-off read from the data, not from the text of the source: active = max fluorescein-equivalent concentration above about 10 nM; inconclusive = between about 1.1 nM and that limit; inactive = weaker than that. Shown is part of a subset that was picked to be rich in actives.

The test in a line: qHTS Assay for Spectroscopic Profiling in Fluorescein Spectral Region. Particulars: Compound autofluorescence, 480/540 nm; max fluorescein-equivalent concentration: active compounds read high; outcome: fluorescein-equivalent. An excerpt:
NIH Molecular Libraries Screening Centers Network [MLSCN]
NIH Chemical Genomics Center [NCGC]
Occasionally, the artifactual effect may originate from the compound's own spectral or other biophysical properties which generally tend to track its assay concentration. Pre-screening/profiling the library with respect to the compounds' spectral properties should help one exclude false positives early on. While the most informative fluorescent profiling data set is obtained by performing a full excitation and emission scan of each well by using a monochromator-based plate reader, such an approach is practical only on a very limited scale as scanning each well requires long time. An alternative approach, applied here, is to perform plate reader scans using selected excitation and emission wavelength pairs to generate a multidimensional relational database that correlates compound concentration and the respective relative fluorescence intensity at a given wavelength set. A standard curve of fluorescein present on each plate as six-point concentration series, was used to compute a normalized fluorescence response, termed dye-equivalent concentration, for each compound at each concentration.
NCGC Assay Protocol Summary:
100 mM Tris buffer, pH 8.0
The wells in columns 1 through 4 of a Kalypsys polypropylene 1536-well compound plate were filled with standard solutions of fluorophore corresponding to the spectral region of interest. Solutions of Fluorescein were placed in the following wells: Q1, R1: 3 mM, Q2, R2: 300 uM, Q3, R3: 30 uM, Q4, R4: zero (DMSO), S1, T1: 3 uM, S2, T2: 900 nM, S3, T3: 300 nM, S4, T4: zero (DMSO).
Six uL of buffer were dispensed to 1536-well Greiner black plates. Compounds and dye standards (23 nL) were transferred via Kalypsys PinTool. The plates were incubated for 15 min at room temperature, and then read on ViewLux (Perkin-Elmer) High-throughput CCD imager using 480 nm and 540 nm excitation and emission filter set.
Keywords: NIH Roadmap, MLSCN, MLI, MLSMR, qHTS, NCGC, Fluorescein, Fluorescent Profiling.
As to `CN1C2C=C(N(C(=O)c3ccc(Cl)cc3)c3ccccc3)CC1CC2` (stereo not given), the max fluorescein-equivalent concentration was 10 nM (active).

Regarding `CCN1C[C@@]2(COC)CC[C@H](OC)[C@]34[C@@H]1[C@]1(OCO[C@@]15C[C@@H](OC)C1C[C@H]3[C@H]5[C@@H]1OC)[C@H](O)[C@@H]24`, the max fluorescein-equivalent concentration entry was “inactive”.

`COc1ccc(-c2nc(CS(=O)CC(=O)N3CCC4(CC3)OCCO4)c(C)o2)cc1` (stereo not given): the max fluorescein-equivalent concentration entry is “inactive”. Consider `CCC(=NCc1ccco1)c1c(O)n(Cc2ccccc2)c(=O)[nH]c1=O`, for which the max fluorescein-equivalent concentration entry was “inactive”. For `CC(C)CCC1(CCN)C(=O)NC(=O)NC1=O`, the max fluorescein-equivalent concentration entry is “inactive”.
